# PubChem BioAssay (NCI)
# Compounds without any hit were thinned out: in the full panel of roughly 79,000, 15% have a hit. A number with no mark means an inactive call. The source made the active and inactive calls. No stated cut-off is given here; in the data, active means growth inhibition above about 70%; inactive means the rest.
# Assays:
# [1] = NCI Yeast Anticancer Drug Screen. Data for the rad50 strain (AID 155);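 further: 0% = growth of vehicle-only cultures of the same strain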; conditions: S. cerevisiae rad50 strain growth inhibition; at 50.0 µM; hits give high values
# Procedure, shortened: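 Cells are treated with compound, grown, and their growth is then scored against vehicle-only cultures of the same repair-deficient yeast strain.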
# [2] = NCI Yeast Anticancer Drug Screen. Data for the mec2-1 strain (AID 157); conditions: S. cerevisiae mec2-1 strain, at 50.0 µM, hits give high values
# Procedure, shortened: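 Each compound was tested on mec2-1 yeast, a strain altered in DNA damage repair or cell cycle control. Growth inhibition is reported relative to vehicle.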
# [3] = NCI Yeast Anticancer Drug Screen. Data for the sgs1 mgt1 strain (AID 161);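 further: 0% = growth of cultures given vehicle only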; conditions: S. cerevisiae sgs1 mgt1 strain, at 50.0 µM, hits give high values
# Procedure, shortened: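 Mutant yeast exposed to compound; growth scored against vehicle-only wells.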
# [4] = NCI Yeast Anticancer Drug Screen. Data for the cln2 rad14 strain (AID 165);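 further: 0% = growth equal to vehicle treated cultures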; conditions: S. cerevisiae cln2 rad14 strain, at 50.0 µM, hits give high values
# Procedure, shortened: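 Test compounds were added to cln2 rad14 yeast cultures; inhibition of growth was then determined by comparison with vehicle treatment.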
# [5] = NCI Yeast Anticancer Drug Screen. Data for the bub3 strain (AID 167); conditions: S. cerevisiae bub3 mutant strain, at 50.0 µM, hits give high values
# Procedure, shortened: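 Part of a panel of yeast mutants defective in DNA damage repair or cell cycle regulation. Each strain is grown with compound, and inhibition is calculated relative to solvent-treated cultures.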
# [6] = NCI Yeast Anticancer Drug Screen. Data for the mlh1 rad18 strain (AID 175); conditions: S. cerevisiae mlh1 rad18 strain growth inhibition; at 50.0 µM; hits give high values
# Procedure, shortened: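 Inhibition values reflect reduced growth of mutant yeast versus vehicle-treated controls following compound exposure; the mutations affect DNA damage repair.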
Structure (SMILES),growth inhibition [1],growth inhibition [2] [%],growth inhibition [3],growth inhibition [4] [%],growth inhibition [5],growth inhibition [6]
O=C(Nc1nc2ccccc2[nH]1)C(F)(F)F,-6.8%,-13.4,-3.85%,5.55,-2.55%,20%
CC(C)NC(=O)OCCN=C1c2ccccc2C(Br)C(Br)c2ccccc21 (stereo unspecified),3.25%,-5.1,2.05%,1.1,4.9%,8.6%
CC1(C2=CCCCC2)CCC(=O)NC1=O (stereo unspecified),-6.35%,10.6,0.2%,35.2,14.1%,28.8%
CCCc1cc(=O)oc2c3c(c4c(c12)OC(C)(C)CC4)O[C@H](C)C(C)[C@@H]3O (stereo partly specified),9.9%,7.45,22.1%,-11.3,2.85%,-10.6%
NCCNCc1ccncc1,-38%,-41.5,-58.5%,-11.3,-47.2%,-27.2%
O=C1CCCC(=S)N1,3.1%,4.2,9.35%,16.8,14.3%,6.1%
COC(=O)C1CC/C(=N\Nc2ccc([N+](=O)[O-])cc2[N+](=O)[O-])CC1C(=O)OC (stereo unspecified),10.2%,-5.75,-8.75%,-1.65,5.2%,19.6%
COc1ccc2c(cnc3c4cc(OC)c(OC)cc4ccc23)c1,15.2%,-0.85,4.05%,-4.9,24.9%,3.6%
CCCC(O)CO (stereo unspecified),5.55%,1.9,0.15%,-0.6,-0.5%,40.2%
COC(=O)C1=C(C(=O)OC)SC(=C2C3=C(SC(C(=O)OC)=C(C(=O)OC)S3)c3ccccc32)S1,31.1%,-2.15,21.9%,18.9,-4.6%,21.2%
COC(=O)CCC1CCCC(CCC(=O)OC)C1=O (stereo unspecified),-4.9%,4.55,-17.6%,-6.1,-1.1%,-3.3%
CCOC(=O)C1=C(C(=O)c2ccc(C)cc2)C(c2ccc([N+](=O)[O-])cc2)C(C(=O)c2ccc(C)cc2)=C(C(=O)OCC)N1,-27.3%,-18.2,-8.9%,-12.4,-14.9%,-11.7%
Cc1ccc(/C=N/NC(N)=S)c(C)c1,8.5%,-25.4,17.3%,-30.9,7.15%,16.6%
CCOC(=O)c1ccc(NC(NC(=O)CC)(C(F)(F)F)C(F)(F)F)cc1,-26.6%,-20.4,-69.2%,-19.1,-8.9%,-54%
CSc1ccc(C(=NO)c2ccc(SC)cc2)cc1,-11.4%,17.8,-1.3%,-0.85,-8.5%,-11.7%
COC(=O)/C(=C/Cl)NC(C)=O,3.2%,-7.55,-4.8%,-9.9,8.7%,5.8%
[N-]=[N+]=Nc1ccccc1C(=O)NCCNC(=O)c1ccccc1N=[N+]=[N-],-7.4%,-31.9,2.25%,6.85,2.6%,6.75%
NCCSSCCCCSSCCN,-8.95%,-0.7,-13.7%,-43.2,-1.2%,-1.9%
CC(=O)CCC(=O)CC(=O)CCC(=O)Nc1cc(Cl)ccc1Cl,15.3%,24.2,19.9%,31.2,2.5%,6.2%
[Cl][Pd][Cl].[NH-]c1ccc(/C=C2\C=Cc3ccccc32)cc1.[NH-]c1ccc(/C=C2\C=Cc3ccccc32)cc1,89.5% (active),32.8,83.7% (active),47.4,75.5% (active),79.3% (active)
CC1CCC2C(C)C3C(CC4C5CC=C6CC(O)CCC6(C)C5CCC43COC(=O)c3ccccc3)N2C1 (stereo unspecified),44.4%,16.8,55.8%,21.4,5.95%,42.6%

Structure (SMILES),growth inhibition [1],growth inhibition [2] [%],growth inhibition [3],growth inhibition [4] [%],growth inhibition [5],growth inhibition [6]
CC(C)C1=C(Cc2ccccc2)C(=O)O/C1=C\c1ccc(O)c(Cl)c1,2.8%,-22.9,28.2%,21.4,6.05%,-20.1%
CC(C)(C)N=C(N)NC#N,9.6%,9.25,-9.85%,17.1,-4.5%,-33.3%
COC(=O)c1ccccc1OC(=S)N(C)C,-8.75%,-11.4,-8.45%,-29.1,0.75%,-17.4%
CN(C)CCCNC(=O)N/N=C\c1cccc2ccccc12,-2.9%,-24,-17.4%,14.8,-4%,-6.45%
C/C(=N\N=C(N)N)c1sc(-c2nc(C)c(/C(C)=N/N=C(N)N)s2)nc1C,4.35%,-11.2,-13.3%,26.4,6.85%,19.6%
CCOC(=O)C1=C(Nc2ccc(F)cc2)C(=O)N(CC)C1,1.3%,-15.3,24.4%,-6.45,19.9%,21.4%
CN(C)CC(C)(C)CO,7.2%,-0.2,3.85%,9.25,-9.1%,4.95%
CCOC(=O)/C(=C\c1cccc(F)c1)C(C)=O,20.6%,15.3,7.05%,-4.9,13.7%,41.5%
O=S1(=O)C=C(Br)CO1,-4.65%,1.75,-2.5%,-17.4,-20.6%,-15.7%
CCOP(=Nc1ccccc1)(OCC)OCC,4.1%,5.85,-3.9%,-5,1.75%,9.4%
CCOC(=O)NC1CCc2ccccc2C1 (stereo unspecified),5.95%,0.3,4%,-13.9,-3%,2.6%
CCOC(=O)CCC1(C)OCC(O)CO1 (stereo unspecified) (tested in a mixture with another compound),-11.1%,-5.25,-5.6%,-2.85,-16.6%,-25.8%
Nc1nc(C(=O)O)c([N+](=O)[O-])c(=O)[nH]1,-31.6%,-13.7,-14.4%,-20.5,-6.9%,-11.8%
CC(=O)NC1=C/C(=C/COC(C)=O)OC1=O,22.6%,-9.9,11.8%,-57,5.8%,8.75%
COCCN1CC(=O)N2Cc3ccccc3CN2C(=O)C1,-4.6%,-13.8,-6.15%,-9.5,-3%,-6.65%
c1ccc(CCN2CCN=C2Cc2ccccc2)cc1,13.8%,8,0.95%,-32.8,-27.1%,9.3%
Cc1ccc2c(c1)C1(c3ccc(Cl)c(Cl)c3)Oc3ccc(C)cc3C(c3ccc(Cl)c(Cl)c3)(O2)O1,4.1%,5.15,-6.7%,2.15,3.65%,-3%
C=CC[N+](C)(CC=C)CC[N+](C)(CC=C)CC=C,-15%,1.35,-14.9%,-43.5,1.6%,-18.4%
CC1Cn2c(nnc2-c2ccccc2O)S1 (stereo unspecified),-14.1%,0.6,-3.25%,-2.95,-15.3%,-12.6%
CCN(CC)CCCO,27.8%,-12.3,-7.75%,-8.8,-4.6%,20.1%
